Test [1] can be described thus: optical density shifts of acrAB sulA E. coli – strain DRC41, OD650, 48 h, E. coli filamentation inducer project, primary screen (AID 1152).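 Further: E. coli MC1000 strain DRC41 lacking acrAB efflux pump and sulA.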 The settings on record: higher = more signal, called active from +8 up or from −8 down.
Test [2] is described as follows: probe aLefty1 binding on compound microarray – biochemical, small-molecule microarray, 635/667 nm fluorescence, primary screen (AID 1153).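 Further: score merges spot fluorescence with signal-to-noise ratio from the scanned slide images.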 The following applies: higher = more signal.
Test [3] is described as follows: plasmodial surface anion channel blockers, osmotic lysis – cell-based, P. falciparum Indochina, OD700, 1 h, primary screen (AID 1154). The following applies: P. falciparum Indochina infected RBC osmotic lysis, higher = more signal, called active from +8 up or from −8 down.
The nature of test [4]: plasmodial surface anion channel blockers, osmotic lysis – cell-based, P. falciparum Indochina, OD700, 2 h, primary screen (AID 1155).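 Further: lysis reports solute entry through the parasite surface anion channel PSAC.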 The settings on record: P. falciparum Indochina infected erythrocytes, higher = more signal, called active from +8 up or from −8 down.
Test [5] can be described thus: changes in parasitized red cell lysis, either direction – P. falciparum Indochina, OD700, 3 h, PSAC antagonist project, primary screen (AID 1156). The following applies: P. falciparum-infected erythrocytes, osmotic lysis, higher = more signal, called active from +8 up or from −8 down.
Test [6] in a line: plasmodial surface anion channel blockers, osmotic lysis – cell-based, P. falciparum Indochina, OD700, 18 h, primary screen (AID 1157). The following applies: P. falciparum Indochina infected erythrocytes, osmotic lysis OD700, 18 h; higher = more signal, called active from +8 up or from −8 down.
Test [7] in a line: S6 kinase pathway phospho-S6 level changes – cell-based, A549, cytoblot, luminescence, serum-stimulated, primary screen (AID 1158).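 Further: serum-stimulated A549 lung adenocarcinoma cells; signal is phosphorylated S6 detected by cytoblot immunostaining with HRP secondary.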 The settings on record: 5 h, higher = more signal.
Test [8] addresses NADPH oxidase 2 (Homo sapiens) (UniProt P04839). Description: compounds shifting NOX2 Amplex Red fluorescence – cell-based, HEK293-NOX2, PMA-stimulated, NOX inhibitor project, primary screen (AID 1159). Further: test concentration not given here. The following applies: 45 min, higher = more signal, called active from +8 up or from −8 down.
The target in test [9] is NADPH oxidase 4 (Homo sapiens) (UniProt Q9NPH5). Description: compounds shifting NOX4 Amplex Red fluorescence – cell-based, HEK293-NOX4, tetracycline-induced, NOX inhibitor project, primary screen (AID 1160). The following applies: HEK293-NOX4, Amplex Red H2O2 fluorescence, 45 min; higher = more signal, called active from +8 up or from −8 down.
The target of test [10] is NADPH oxidase 5 (Homo sapiens) (UniProt Q96PH1). Description: compounds shifting NOX5 Amplex Red fluorescence – cell-based, HEK293-NOX5, NOX inhibitor project, primary screen (AID 1161). The settings on record: HEK293-NOX5, ionomycin, 45 min, higher = more signal.
Test [11] can be described thus: compound effects on lung adenocarcinoma cell viability – A549, calcein-AM fluorescence, 48 h, basal, profiling panel (AID 1162). Further: test concentration not given here. The settings on record: higher = more signal.
The nature of test [12]: compound effects on differentiated 3T3-L1 adipocyte viability – cell-based, 3T3-L1 adipocytes, calcein-AM fluorescence, 48 h, basal, profiling panel (AID 1163). Further: test concentration not given here. The following applies: 3T3-L1 adipocytes viability, higher = more signal.
A short description of test [13]: compound effects on hepatocellular carcinoma cell viability – HepG2, calcein-AM fluorescence, 48 h, basal, profiling panel (AID 1164). Further: test concentration not given here. The following applies: higher = more signal.
Test [14] is described as follows: compound effects on multiple myeloma cell viability – MM1S, calcein-AM fluorescence, 48 h, basal, profiling panel (AID 1165).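 Further: viability of MM1S multiple myeloma cells under basal unstimulated conditions; test concentration not given here.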 The settings on record: higher = more signal.
A short description of test [15]: calcein-AM signal in unstimulated myeloma cells – cell-based, calcein-AM fluorescence, 48 h, PK04 Diversity Set, profiling panel (AID 1166).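 Further: cells grown under basal conditions without added stimulus; test concentration not given here.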 The following applies: RPMI8226 myeloma viability, higher = more signal.
The nature of test [16]: JC-1 mitochondrial signal, unstimulated HepG2 cells – cell-based, JC-1 fluorescence, 24 h, 100 nL compound, profiling panel (AID 1167). Further: test concentration not given here. The following applies: HepG2 mitochondrial potential, higher = more signal.
Test [17] is described as follows: JC-1 mitochondrial signal, unstimulated adipocytes – cell-based, JC-1 fluorescence, 3T3-L1 adipocytes, 24 h, 100 nL compound, profiling panel (AID 1168). Further: test concentration not given here. The settings on record: JC-1 mitochondrial fluorescence, higher = more signal, called active from +8 up or from −8 down.
Test [18] can be described thus: JC-1 mitochondrial signal, unstimulated myeloma cells – cell-based, JC-1 fluorescence, RPMI8226, 24 h, 100 nL compound, profiling panel (AID 1169). Further: test concentration not given here. The settings on record: JC-1 mitochondrial potential fluorescence, higher = more signal.
Test [19] in a line: JC-1 mitochondrial signal, unstimulated MM1S myeloma – cell-based, JC-1 fluorescence, 24 h, 100 nL compound, profiling panel (AID 1170). Further: test concentration not given here. The following applies: MM1S mitochondrial potential, higher = more signal.
Test [20] can be described thus: resazurin metabolic signal in A549 cells – cell-based, resazurin fluorescence, 24 h, PK04 Diversity Set, profiling panel (AID 1171). Further: test concentration not given here. The settings on record: A549 viability, higher = more signal, called active from +8 up or from −8 down.

Values joined by “and” are separate entries in the source; they are usually repeats but may differ in a detail not shown here. Identical values can stand only once. More than one record can exist for a structure, and the calls need not agree. Active and inactive are the calls of the source.

Chain of NADPH oxidase 5 (Homo sapiens) (Q96PH1 whole entry, looked up): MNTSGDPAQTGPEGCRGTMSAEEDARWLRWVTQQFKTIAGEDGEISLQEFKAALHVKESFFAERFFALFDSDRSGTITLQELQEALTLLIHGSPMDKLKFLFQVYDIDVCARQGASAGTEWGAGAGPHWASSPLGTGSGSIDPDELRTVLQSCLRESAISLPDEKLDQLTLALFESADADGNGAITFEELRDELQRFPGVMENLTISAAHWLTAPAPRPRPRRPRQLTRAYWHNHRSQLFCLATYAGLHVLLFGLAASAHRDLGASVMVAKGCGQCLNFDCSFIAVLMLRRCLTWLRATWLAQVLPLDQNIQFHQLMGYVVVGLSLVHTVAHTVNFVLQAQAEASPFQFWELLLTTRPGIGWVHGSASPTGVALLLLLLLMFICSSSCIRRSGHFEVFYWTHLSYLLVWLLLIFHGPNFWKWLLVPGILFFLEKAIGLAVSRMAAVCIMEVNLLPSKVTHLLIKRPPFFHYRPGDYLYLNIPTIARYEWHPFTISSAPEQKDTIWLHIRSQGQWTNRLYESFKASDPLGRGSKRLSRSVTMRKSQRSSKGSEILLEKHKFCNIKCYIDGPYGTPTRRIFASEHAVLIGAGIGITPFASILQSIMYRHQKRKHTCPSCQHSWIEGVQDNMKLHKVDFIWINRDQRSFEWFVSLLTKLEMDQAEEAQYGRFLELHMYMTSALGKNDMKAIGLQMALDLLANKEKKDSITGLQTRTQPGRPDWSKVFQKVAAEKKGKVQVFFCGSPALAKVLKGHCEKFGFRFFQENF
Chain of NADPH oxidase 4 (Homo sapiens) (Q9NPH5 whole entry, looked up): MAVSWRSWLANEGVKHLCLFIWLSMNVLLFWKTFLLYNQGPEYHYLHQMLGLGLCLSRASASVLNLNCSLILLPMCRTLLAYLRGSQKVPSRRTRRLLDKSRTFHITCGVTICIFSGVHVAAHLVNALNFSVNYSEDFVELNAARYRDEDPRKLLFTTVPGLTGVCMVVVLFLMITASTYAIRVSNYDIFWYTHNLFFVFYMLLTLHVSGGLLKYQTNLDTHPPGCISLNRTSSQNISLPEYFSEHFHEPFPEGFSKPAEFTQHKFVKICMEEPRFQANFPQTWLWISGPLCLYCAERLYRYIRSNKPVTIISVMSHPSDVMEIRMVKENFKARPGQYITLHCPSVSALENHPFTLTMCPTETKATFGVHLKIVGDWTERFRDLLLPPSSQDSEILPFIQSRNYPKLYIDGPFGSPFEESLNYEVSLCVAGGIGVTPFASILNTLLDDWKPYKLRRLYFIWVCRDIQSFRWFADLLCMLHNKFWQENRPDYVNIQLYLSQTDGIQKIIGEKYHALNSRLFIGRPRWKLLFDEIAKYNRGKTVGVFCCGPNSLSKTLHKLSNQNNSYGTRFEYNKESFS
Chain of NADPH oxidase 2 (Homo sapiens) (P04839 whole entry, looked up): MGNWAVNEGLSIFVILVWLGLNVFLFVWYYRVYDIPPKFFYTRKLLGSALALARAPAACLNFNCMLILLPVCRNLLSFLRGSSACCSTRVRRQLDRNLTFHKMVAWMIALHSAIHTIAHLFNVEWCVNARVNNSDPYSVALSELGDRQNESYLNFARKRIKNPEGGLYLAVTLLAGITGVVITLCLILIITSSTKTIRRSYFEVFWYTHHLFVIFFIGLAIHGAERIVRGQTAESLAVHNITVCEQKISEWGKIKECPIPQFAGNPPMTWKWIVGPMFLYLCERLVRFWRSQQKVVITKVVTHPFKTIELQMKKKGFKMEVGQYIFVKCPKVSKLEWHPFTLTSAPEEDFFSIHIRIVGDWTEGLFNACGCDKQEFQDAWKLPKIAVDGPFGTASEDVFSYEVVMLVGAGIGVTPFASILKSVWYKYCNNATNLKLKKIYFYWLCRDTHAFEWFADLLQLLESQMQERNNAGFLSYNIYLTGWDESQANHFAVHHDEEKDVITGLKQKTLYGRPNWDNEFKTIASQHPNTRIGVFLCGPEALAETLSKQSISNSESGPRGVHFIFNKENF

On to `C=CCN(C(=O)C1N(CCOCCO)C(=O)C2C(C(=O)O)C3C=CC21O3)c1ccc(OC)cc1` (stereo not given), for which the z-score in test [1] was 0.168 (inactive) and 0.839 (inactive); in test [3], -0.586 (inactive) and -1.15 (inactive); in [4], 0.0933 (inactive) and -0.0778 (inactive); in test [5], -1.1 (inactive) and -0.285 (inactive); in [6], -0.0612 (inactive) and -0.161 (inactive); in [7], 1.4 and -0.338. Also, the z-score in test [8] is 0.073 (inactive) and 0.856 (inactive); in test [9], -0.509 (inactive) and -0.782 (inactive); in [10], 0.624 and -0.275; in test [11], -0.0891 and 0.163; in test [12] it was -0.24 and 0.366; in test [13] it was 0.136 and 0.857. Also, the z-score in [14] was 0.963 and -0.688; in test [15] it was -0.25 and 0.0863; in test [16], 0.191 and -1.15; in [17] it was 0.124 (inactive) and 1.32 (inactive); in test [18] it was -0.0484 and 0.126; in test [19], 1.01 and 0.642. For the same compound, in [20], the z-score is -0.237 (inactive) and 0.168 (inactive). Moreover, the composite z-score in test [2] is -0.262 and -0.243.
Take `O=C1NC(=O)C2C1C=CC(C(O)c1ccc([N+](=O)[O-])cc1)N2Nc1ccc(Cl)cc1Cl` (stereo not given): the z-score in test [1] was 0.302 (inactive) and 1.01 (inactive); in test [3] it was 9.67 (active) and 3.11 (inactive); in [4] it was 0.913 (inactive) and 0.168 (inactive); in test [5], 0.538 (inactive) and -0.138 (inactive); in [6], -0.988 (inactive) and -1.28 (inactive); in test [7], 0.474 and 0.7. Further, the z-score in [8] is 0.313 (inactive) and 0.609 (inactive); in [9], -5.29 (inactive) and -4.55 (inactive); in [10], -1.98 and -1.75; in test [11], 0.953 and 1.59; in [12] it was 0.0938 and 0.263; in test [13] it was 0.949 and 1.79. In addition, the z-score was -0.251 and 0.596 in test [14]; -0.194 and 0.932 in [15]; -0.115 and -0.654 in [16]; -0.833 (inactive) and -0.57 (inactive) in test [17]; -0.314 and -0.905 in test [18]; 0.319 and 2.28 in [19]. In test [20], the z-score is 0.303 (inactive) and 0.766 (inactive). The composite z-score in test [2] was 0.134 and 0.623.
`CCC[C@@H]1C[C@@]1(CCC)[C@@H](NC(=O)c1ccc(-c2ccccc2)cc1)c1cccc(Cl)c1`: the z-score was -2.52 (inactive) and -0.473 (inactive) in [1]; 2.33 (inactive) and 6.65 (inactive) in test [3]; 0.011 (inactive) and 0.853 (inactive) in test [4]; 0.364 (inactive) and 0.0717 (inactive) in test [5]; 0.446 (inactive) and 0.691 (inactive) in test [6]; -0.366 and -0.0422 in test [7]. In addition, the z-score in test [8] was -1.8 (inactive) and -1.74 (inactive); in test [9] it was -2.39 (inactive) and -5.23 (inactive); in [10], -1.31 and -1.93; in test [11], -2.26 and 0.247; in [12] it was -0.882 and -0.867; in [13], -2.12 and 1.52. Moreover, the z-score in [14] was -2.16 and -0.143; in test [15] it was -2.94 and -1.06; in test [16], -0.93 and 2.74; in [17], -0.723 (inactive) and 0.883 (inactive); in [18], -0.256 and 0.137; in test [19], -0.647 and -1.16. Further, the z-score in test [20] was 2.06 (inactive) and 0.608 (inactive). Besides, the composite z-score in test [2] was 2.19 and 0.345.

The values are drawn from PubChem BioAssay.
